Measured values as given in PubChem BioAssay (Tox21).
Several values for one entry are separate records, joined by “and”; a condition that tells them apart may be missing. Identical values can stand only once. Records with an inconclusive call do not appear. Entries that show only a call come without a potency. A structure can be active in one record and inactive in another. Activity calls are given as the source filed them. Calls follow the shape of the full dose curve.

Experiment: qHTS assay to identify small molecule agonists of the progesterone receptor (PR) signaling pathway - cell viability counter screen (AID 1346799); also: nearly all actives have a fitted effect of over 45% in size
Conditions: PR-UAS-bla HEK293T viability, CellTiter-Glo luminescence, 16 h; series mostly up to 92.4 µM
Text: National Center for Advancing Translational Sciences [NCATS]
NIH Chemical Genomics Center [NCGC]
U.S. Environmental Protection Agency [EPA]
National Institutes of Environmental Health Sciences [NIEHS]
National Toxicology Program [NTP]
U.S. Food and Drug Administration [FDA]
Progesterone receptor (PR), a nuclear hormone receptor, plays an important role in development, metabolic homeostasis and reproduction. It is activated by the steroid hormone progesterone. Endocrine disrupting chemicals (EDCs) and their interactions with steroid hormone receptors like PR causes disruption of normal endocrine function. To identify the compounds that stimulate PR signaling, a PR-UAS-bla GripTite cell line i.e. PR-UAS-bla HEK293T (Invitrogen, Carlsbad, CA, USA) containing a beta-lactamase reporter gene under the control of an UAS response element was used to screen Tox21 10K compound library. The cytotoxicity of the Tox21 compound library against the PR-bla cell line was tested in parallel by measuring the cell viability using CellTiter-Glo assay in the same wells.
Tox21 Assay Protocol Summary:
PR-UAS-bla HEK293T cells were dispensed at 3,000 cells/5 uL of assay medium containing 2% charcoal stripped FBS per well into black wall/clear-bottom 1536-well plates using a Multidrop Combi (ThermoFisher Scientific, Waltham, MA) dispenser. After the assay plates were incubated at a 37C and 5% CO2 for 6 hr, 23 nL of compounds dissolved in DMSO, positive controls or DMSO only was transferred to the assay plate by a Pintool station (Kalypsys, San Diego, CA). The plates were incubated at 37C and 5% CO2 for 16 hr. Then 1 uL of LiveBLAzer B/G FRET substrate was added using a Flying Reagent Dispenser (FRD, Aurora Discovery, San Diego, CA), the plates were incubated at room temperature for 2 hours, and fluorescence intensity was measured by an Envision plate reader (PerkinElmer, Shelton, CT). For cell viability readout that measures cytotoxicity, 4 uL/well of CellTiter-Glo reagent was added into the assay plates using a FRD. After 30 min incubation at room temperature, the luminescence intensity in the plates was measured using a ViewLux (PerkinElmer) plate reader.
Potency is read from the fitted curve at half-maximal effect.

Structure (SMILES) | Potency
CCCCOCCOCCOC(C)=O | inactive
Cc1cccc2ccccc12 | inactive
CC(C)CC(C)CC(O)CC(C)C (stereo not given) | inactive
Nc1ccc(N=Nc2ccccc2)c(N)n1 | inactive
COc1ccccc1O | inactive
OCCCc1ccccc1 | inactive
COCC(C)N (stereo not given) | inactive
CCCCOC(=O)CCCCCCCCC(=O)OCCCC | inactive
CCOC(=O)C(C)(C)Oc1ccc(Cl)cc1 | inactive
CCCCC/C(C=O)=C\c1ccccc1 | inactive
CCCCCCCC(=O)OCC(O)CO (stereo not given) | inactive
CC(=O)OC/C=C(C)/C=C/C=C(C)/C=C/C1=C(C)CCCC1(C)C | inactive
CCn1cc(C(=O)O)c(=O)c2ccc(C)nc21 | inactive
O=C(O)Cc1cccc2ccccc12 | inactive and 21.7 µM (active)
C/C=C/c1ccc(O)c(OC)c1 | inactive
C[C@]12CC[C@@H]3c4ccc(O)cc4CC[C@H]3[C@@H]1CCC2=O | inactive
CC(=O)c1ccc(S(=O)(=O)NC(=O)NC2CCCCC2)cc1 | inactive
OC[C@@H](O)[C@@H](O)[C@H](O)[C@H](O)CO | inactive
CC1=NN(c2ccccc2)C(=O)C1 | inactive
CCCCCCCCCCCCCC(=O)OC(C)C | inactive

Structure (SMILES) | Potency
CCCCNC(=O)NS(=O)(=O)c1ccc(N)cc1 | inactive
COC(=O)C1CCC(C(=O)OC)CC1 (stereo not given) | inactive
CC(=O)CCC(C)C | inactive
NC(=O)N/N=C/c1ccc([N+](=O)[O-])o1 | inactive
C=CC(=O)NC(C)(C)CS(=O)(=O)O | inactive
Cn1cnc2c1c(=O)[nH]c(=O)n2C | inactive
O=C1CCCCCN1 | inactive
C1CNCCN1 | inactive
CO[C@H]1C=CO[C@@]2(C)Oc3c(C)c(O)c4c(O)c(c(/C=N/N5CCN(C)CC5)c(O)c4c3C2=O)NC(=O)/C(C)=C\C=C[C@H](C)[C@H](O)[C@@H](C)[C@@H](O)[C@@H](C)[C@H](OC(C)=O)[C@@H]1C | inactive
CC(C)(C)NCC(O)c1ccc(O)c(CO)c1 (stereo not given) | inactive
COc1ccccc1NC(=O)CC(C)=O | inactive
NCCNc1cccc2ccccc12 | inactive
C=C(C)OC(C)=O | inactive
Cc1c(N(C)C)c(=O)n(-c2ccccc2)n1C | inactive
O=C(O)CN(CC(=O)O)CC(=O)O | inactive
COC(=O)c1ccc(C=O)cc1 | inactive
COC(=O)c1ccc(O)cc1 | inactive
C[C@]12CC[C@@H]3c4ccc(O)cc4C[C@@H](CCCCCCCCCS(=O)CCCC(F)(F)C(F)(F)F)[C@H]3[C@@H]1CC[C@@H]2O (stereo not given in full) | inactive
CCCCOCCOCCSC#N | inactive
O=C(O)CCCCC1CCSS1 (stereo not given) | inactive
